Among the data in ChEMBL document CHEMBL1961873, “Compounds: GSK PKIS; Assays: Nanosyn kinase panel” (2012) are inhibition values, retold here.

One assay deals with Cyclin-dependent kinase 1 (Homo sapiens) (UniProt P06493). The following applies: at 1 µM.
Sequence of Cyclin-dependent kinase 1 (Homo sapiens) (P06493 whole entry, looked up): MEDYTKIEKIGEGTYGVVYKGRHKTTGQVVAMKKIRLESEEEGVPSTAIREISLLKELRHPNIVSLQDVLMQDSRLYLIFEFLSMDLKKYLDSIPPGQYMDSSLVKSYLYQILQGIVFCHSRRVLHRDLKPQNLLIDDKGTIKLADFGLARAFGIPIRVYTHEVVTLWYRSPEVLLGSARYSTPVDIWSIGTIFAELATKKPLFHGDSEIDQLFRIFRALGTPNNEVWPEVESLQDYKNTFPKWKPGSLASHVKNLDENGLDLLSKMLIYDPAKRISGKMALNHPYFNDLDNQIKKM
Take `CCn1c(-c2nonc2N)nc2c(C#CC(C)(C)O)ncc(OCC3CCNCC3)c21`: the inhibition was determined as 4.13%.

Consider `CCn1c(-c2nonc2N)nc2c(C#CC(C)(C)O)nc(O[C@@H](CN)c3ccccc3)cc21`, for which the inhibition was determined as 4.92%.

For `NS(=O)(=O)c1ccc(-c2ccc3c(NC(=O)C4CC4)n[nH]c3c2)cc1`, the inhibition is 5.13%.

`CCn1c(-c2nonc2N)nc2c(C#CCN)ncc(OCCCN)c21`: the inhibition was determined as 2.18%.

Consider `CCn1c(-c2nonc2N)nc2c(C#CC(C)(C)O)ncc(OC[C@@H]3CCCN3)c21`, for which the inhibition was 0.58%.

With `COc1cc(C=NNc2ncnc3c2cnn3Cc2ccccc2)ccc1O`, the inhibition was determined as 14.8%.

With `Cc1cc(-c2ccco2)cc(C)c1/C=C/c1cncc(-c2nn[nH]n2)c1`, the inhibition worked out at 2.16%.

On to `Fc1ccc(-c2ncn(C3CCNCC3)c2-c2ccnc(Oc3ccccc3)n2)cc1`, for which the inhibition is -1.98%.

Consider `NS(=O)(=O)c1ccc(N/C=C2\C(=O)Nc3ccc4ncsc4c32)cc1`, for which the inhibition turned out to be 62.4%.

Turning to `COc1cccc(COc2cc(-n3cnc4ccccc43)sc2C(N)=O)c1`, the inhibition was -0.26%.

Take `NC(=O)c1sc(-n2cnc3cc(C(F)(F)F)ccc32)cc1OCc1ccccc1Br`: the inhibition was 4.47%.

`COc1cc2c(cc1Nc1nc(Nc3ccsc3C(N)=O)c3cc[nH]c3n1)N(C(=O)CN(C)C)CCC2`: the inhibition was 6.76%.

As to `COc1cccc(-n2ncc3c(N/N=C/c4ccncc4)ncnc32)c1`, the inhibition came to 81.8%.

In the case of `Nc1nonc1-c1nc2cnccc2n1C1CCCCC1`, the inhibition was 24.5%.

The target of another assay is Cyclin-dependent kinase 2 (Homo sapiens) (UniProt P24941). The following applies: at 0.1 µM.
With `CCn1c(-c2nonc2N)nc2c(C#CC(C)(C)O)ncc(OCC3CCNCC3)c21`, the inhibition was -0.3%.

`CCn1c(-c2nonc2N)nc2c(C#CC(C)(C)O)nc(O[C@@H](CN)c3ccccc3)cc21`: the inhibition is 2.07%.

For `NS(=O)(=O)c1ccc(-c2ccc3c(NC(=O)C4CC4)n[nH]c3c2)cc1`, the inhibition worked out at 2.91%.

On to `CCn1c(-c2nonc2N)nc2c(C#CCN)ncc(OCCCN)c21`, for which the inhibition amounted to 0.26%.

In the case of `CCn1c(-c2nonc2N)nc2c(C#CC(C)(C)O)ncc(OC[C@@H]3CCCN3)c21`, the inhibition was -1.52%.

For the compound `COc1cc(C=NNc2ncnc3c2cnn3Cc2ccccc2)ccc1O`, the inhibition was 0.83%.

For the compound `Cc1cc(-c2ccco2)cc(C)c1/C=C/c1cncc(-c2nn[nH]n2)c1`, the inhibition was determined as 0.49%.

For the compound `Fc1ccc(-c2ncn(C3CCNCC3)c2-c2ccnc(Oc3ccccc3)n2)cc1`, the inhibition was -3.24%.

On to `NS(=O)(=O)c1ccc(N/C=C2\C(=O)Nc3ccc4ncsc4c32)cc1`, for which the inhibition was 82.7%.

On to `COc1cccc(COc2cc(-n3cnc4ccccc43)sc2C(N)=O)c1`, for which the inhibition stood at 0.15%.

As to `NC(=O)c1sc(-n2cnc3cc(C(F)(F)F)ccc32)cc1OCc1ccccc1Br`, the inhibition came to 0.47%.

With `COc1cc2c(cc1Nc1nc(Nc3ccsc3C(N)=O)c3cc[nH]c3n1)N(C(=O)CN(C)C)CCC2`, the inhibition was found to be 4.39%.

As to `COc1cccc(-n2ncc3c(N/N=C/c4ccncc4)ncnc32)c1`, the inhibition was determined as 47%.

In the case of `Nc1nonc1-c1nc2cnccc2n1C1CCCCC1`, the inhibition was determined as 7.81%.

The target is the same in a further assay. The following applies: at 1 µM.
As for `CCn1c(-c2nonc2N)nc2c(C#CC(C)(C)O)ncc(OCC3CCNCC3)c21`, the inhibition came out at 4.17%.

For `CCn1c(-c2nonc2N)nc2c(C#CC(C)(C)O)nc(O[C@@H](CN)c3ccccc3)cc21`, the inhibition was 4.12%.

On to `NS(=O)(=O)c1ccc(-c2ccc3c(NC(=O)C4CC4)n[nH]c3c2)cc1`, for which the inhibition was determined as 13.4%.

Consider `CCn1c(-c2nonc2N)nc2c(C#CCN)ncc(OCCCN)c21`, for which the inhibition came to 0.59%.

Turning to `CCn1c(-c2nonc2N)nc2c(C#CC(C)(C)O)ncc(OC[C@@H]3CCCN3)c21`, the inhibition is -0.07%.

Turning to `COc1cc(C=NNc2ncnc3c2cnn3Cc2ccccc2)ccc1O`, the inhibition is 0.3%.

For the compound `Cc1cc(-c2ccco2)cc(C)c1/C=C/c1cncc(-c2nn[nH]n2)c1`, the inhibition is 1.75%.

On to `Fc1ccc(-c2ncn(C3CCNCC3)c2-c2ccnc(Oc3ccccc3)n2)cc1`, for which the inhibition is -1.87%.

`NS(=O)(=O)c1ccc(N/C=C2\C(=O)Nc3ccc4ncsc4c32)cc1`: the inhibition is 94.4%.

On to `COc1cccc(COc2cc(-n3cnc4ccccc43)sc2C(N)=O)c1`, for which the inhibition is -0.04%.

`NC(=O)c1sc(-n2cnc3cc(C(F)(F)F)ccc32)cc1OCc1ccccc1Br`: the inhibition was determined as 2.92%.

Turning to `COc1cc2c(cc1Nc1nc(Nc3ccsc3C(N)=O)c3cc[nH]c3n1)N(C(=O)CN(C)C)CCC2`, the inhibition came out at 6.12%.

In the case of `COc1cccc(-n2ncc3c(N/N=C/c4ccncc4)ncnc32)c1`, the inhibition was found to be 76.8%.

As to `Nc1nonc1-c1nc2cnccc2n1C1CCCCC1`, the inhibition turned out to be 44.6%.

A further assay shares this target. The following applies: at 0.1 µM. This is another data set of the same source.
Consider `CCn1c(-c2nonc2N)nc2c(C#CC(C)(C)O)ncc(OCC3CCNCC3)c21`, for which the inhibition was found to be 6.49%.

With `CCn1c(-c2nonc2N)nc2c(C#CC(C)(C)O)nc(O[C@@H](CN)c3ccccc3)cc21`, the inhibition was 2.92%.

Regarding `NS(=O)(=O)c1ccc(-c2ccc3c(NC(=O)C4CC4)n[nH]c3c2)cc1`, the inhibition worked out at 2.18%.

`CCn1c(-c2nonc2N)nc2c(C#CCN)ncc(OCCCN)c21`: the inhibition amounted to 2.03%.

For the compound `CCn1c(-c2nonc2N)nc2c(C#CC(C)(C)O)ncc(OC[C@@H]3CCCN3)c21`, the inhibition was -0.64%.

For `COc1cc(C=NNc2ncnc3c2cnn3Cc2ccccc2)ccc1O`, the inhibition is -0.38%.

In the case of `Cc1cc(-c2ccco2)cc(C)c1/C=C/c1cncc(-c2nn[nH]n2)c1`, the inhibition turned out to be 0.38%.

For `Fc1ccc(-c2ncn(C3CCNCC3)c2-c2ccnc(Oc3ccccc3)n2)cc1`, the inhibition was -2.35%.

For the compound `NS(=O)(=O)c1ccc(N/C=C2\C(=O)Nc3ccc4ncsc4c32)cc1`, the inhibition turned out to be 70.8%.

For `COc1cccc(COc2cc(-n3cnc4ccccc43)sc2C(N)=O)c1`, the inhibition was -0.91%.

With `NC(=O)c1sc(-n2cnc3cc(C(F)(F)F)ccc32)cc1OCc1ccccc1Br`, the inhibition is 0.99%.

With `COc1cc2c(cc1Nc1nc(Nc3ccsc3C(N)=O)c3cc[nH]c3n1)N(C(=O)CN(C)C)CCC2`, the inhibition stood at 0.86%.

For the compound `COc1cccc(-n2ncc3c(N/N=C/c4ccncc4)ncnc32)c1`, the inhibition stood at 24.6%.

For `Nc1nonc1-c1nc2cnccc2n1C1CCCCC1`, the inhibition worked out at 8.62%.

Usually inhibition stands for the change of the read-out against control, counted positive when it falls.
